174 sequences from PMC4242493, “Sequence specificity incompletely defines the genome-wide occupancy of Myc” can be followed below.

The full ranking holds about 33,000 sequences; the median of “normalized occupancy” is about 0.075, and the highest 2% start at about 0.095. Only a selection was taken, and the highest values are over-represented in it overall.

The target in this assay is MaxL homodimer (Homo sapiens, UniProt P61244 1-160). Briefly: universal protein-binding microarray (PBM); PBS-based mixture, 10 nM His-tagged protein dimer, 2% milk, 200 ng/uL BSA, 50 ng/uL salmon testes DNA, 0.02% TX-100; detection with Alexa 488 anti-His antibody;; high values mean tight binding. To be noted: protein: recombinant; tags: C-terminal His-tag (pET21a); chain copies: 2; dsDNA, one strand shown. In short, it runs like this: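 Each 8-mer received a fluorescence intensity from GenePix 4400A scans of Agilent 4 x 44 K 'all 10-mer' universal arrays. Those arrays had been incubated with His-tagged protein dimer at 10 nM, and the bound protein was marked with a fluorophore-conjugated anti-His antibody at 10 ng/μL. Binding occupancy is the intensity scaled to that of the highest-ranked sequence word.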
Chain of MaxL homodimer (P61244 whole entry): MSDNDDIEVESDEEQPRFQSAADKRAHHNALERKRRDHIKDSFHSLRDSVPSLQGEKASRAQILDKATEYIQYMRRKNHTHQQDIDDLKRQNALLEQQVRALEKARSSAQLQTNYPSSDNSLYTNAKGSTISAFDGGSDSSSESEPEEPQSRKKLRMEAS
Turning to AGCGTGAC, the binding signal turned out to be 0.101 normalized occupancy.
For the sequence CGCATGCC, the binding signal was 0.116 normalized occupancy.
For ATATATGG, the binding signal turned out to be 0.0895 normalized occupancy.
Then ACGGGTGA, with 0.0801 normalized occupancy.
For AACTCCAG the value was 0.0726 normalized occupancy; for ACCGCGTA, 0.0727 normalized occupancy; for AGGCTACA, 0.0725 normalized occupancy.
Then ACTAAGAC, with 0.0733 normalized occupancy; and AAGAGGGC, with 0.0738 normalized occupancy.
For ACCCGCTG, the binding signal was 0.0761 normalized occupancy.
Then CCCATACC, with 0.0872 normalized occupancy; and GTATGGGA, with 0.0804 normalized occupancy; and ACATGCGC, with 0.109 normalized occupancy.
With ATCCACAG, the binding signal came to 0.078 normalized occupancy.
With CCATGTTC, the binding signal worked out at 0.0828 normalized occupancy.
Then ATGTTTGG, with 0.0806 normalized occupancy; and ATTTGAGA, with 0.0896 normalized occupancy.
GACGCTGC: the binding signal amounted to 0.0724 normalized occupancy.
Then ACAGCTAT, with 0.0762 normalized occupancy; and CACGTGGC, with 0.837 normalized occupancy; and CACGTGGG, with 0.707 normalized occupancy.
For CGCCACGA the value was 0.0799 normalized occupancy.
For AGAGTCGC the value was 0.0764 normalized occupancy.
Take TCCGAAAA: the binding signal worked out at 0.0774 normalized occupancy.
Consider CTGTTATC, for which the binding signal was 0.078 normalized occupancy.
As to ACCACGCT, the binding signal is 0.123 normalized occupancy.
As to AATCTAAC, the binding signal came out at 0.0749 normalized occupancy.
With CATACACA, the binding signal came to 0.0892 normalized occupancy.
Take GACATGCA: the binding signal is 0.0909 normalized occupancy.
For GGTCTTAA the value was 0.075 normalized occupancy; for CACATGGG, 0.166 normalized occupancy; for CCGCATGC, 0.128 normalized occupancy.
Then GACATGAA, with 0.0775 normalized occupancy; and ACATAGAA, with 0.0839 normalized occupancy.
For ACCGTGTC the value was 0.072 normalized occupancy.
With TCCCTCCA, the binding signal is 0.075 normalized occupancy.
Then CACACGAA, with 0.0853 normalized occupancy.
For CATGCTAC the value was 0.0953 normalized occupancy.
Regarding ACAGGGAG, the binding signal is 0.0726 normalized occupancy.
For ATAACGTC the value was 0.0773 normalized occupancy.
CCAGGTAA: the binding signal is 0.0729 normalized occupancy.
Then AATGGCTC, with 0.0777 normalized occupancy; and AGGCACCT, with 0.078 normalized occupancy; and CCATAGCC, with 0.0762 normalized occupancy.
For GAGGAAGA the value was 0.075 normalized occupancy.
For CCGTGTGA the value was 0.0836 normalized occupancy; for ATCACGTA, 0.0829 normalized occupancy; for CATGAGTA, 0.0969 normalized occupancy.
Take GAGCTATA: the binding signal was found to be 0.0729 normalized occupancy.
Consider ACCTGCGT, for which the binding signal is 0.0757 normalized occupancy.
For ATAGAATC the value was 0.0826 normalized occupancy.
Regarding GATCACCC, the binding signal was determined as 0.0786 normalized occupancy.
Then AGTCACGA, with 0.0912 normalized occupancy; and ACATGTGG, with 0.209 normalized occupancy.
TTGAGAAA: the binding signal came to 0.0807 normalized occupancy.
Turning to AGCAGACA, the binding signal turned out to be 0.0774 normalized occupancy.
Then CGTGTGTA, with 0.0944 normalized occupancy.
For ATTCCAAT the value was 0.0727 normalized occupancy; for AAGCGTGA, 0.0961 normalized occupancy.
Then TGTGCACA, with 0.0902 normalized occupancy; and CACGAGCG, with 0.082 normalized occupancy; and ATGAGAAA, with 0.0743 normalized occupancy.
Consider CTTCGCTA, for which the binding signal came out at 0.0727 normalized occupancy.
For AAAGCATG the value was 0.104 normalized occupancy; for AACACGAT, 0.0845 normalized occupancy.
For ACGTGCCT the value was 0.0959 normalized occupancy; for AATGGGGA, 0.0809 normalized occupancy; for CTGAAAAC, 0.0806 normalized occupancy.
Then ATCATGAG, with 0.09 normalized occupancy; and CGAAAGCA, with 0.0741 normalized occupancy.
With ACGTGCCC, the binding signal turned out to be 0.0948 normalized occupancy.
Take CACAGGTG: the binding signal came out at 0.0857 normalized occupancy.
As for ATGTGATA, the binding signal turned out to be 0.0999 normalized occupancy.
For ATAAGCTG the value was 0.0801 normalized occupancy; for ACGCACGC, 0.109 normalized occupancy.
As for ACGTGCTA, the binding signal was determined as 0.109 normalized occupancy.
Then GCATGCCC, with 0.105 normalized occupancy; and AAGCGTGG, with 0.121 normalized occupancy.
For GAATCCTA the value was 0.0741 normalized occupancy; for AACACATG, 0.138 normalized occupancy.
For CGACGTCA the value was 0.0748 normalized occupancy; for AGGGGTCG, 0.0779 normalized occupancy; for CACTGCTG, 0.0746 normalized occupancy.
Consider AAGACTAT, for which the binding signal is 0.0779 normalized occupancy.
Then CATATGTC, with 0.0943 normalized occupancy; and GGGGAACA, with 0.081 normalized occupancy; and CACGCGTG, with 0.17 normalized occupancy.
Then CATGGGAA, with 0.0896 normalized occupancy; and ATATGTGA, with 0.0878 normalized occupancy.
With AAAGCGTG, the binding signal came to 0.11 normalized occupancy.
Then ATGTGGAG, with 0.0861 normalized occupancy; and ACCGCATA, with 0.0828 normalized occupancy.
For ATGTAGTG the value was 0.0796 normalized occupancy; for ATAGTCAG, 0.0801 normalized occupancy; for AACCACAT, 0.0973 normalized occupancy.
For AAAAATGG the value was 0.078 normalized occupancy; for AAATGCGC, 0.0749 normalized occupancy; for CATGTTGA, 0.0943 normalized occupancy.
Regarding AATGCGTA, the binding signal came out at 0.0846 normalized occupancy.
As for CACATTTA, the binding signal came to 0.0961 normalized occupancy.
Regarding CTATAGTA, the binding signal amounted to 0.0737 normalized occupancy.
For GCAAGCCA the value was 0.0722 normalized occupancy.
For GATCTTGC the value was 0.0794 normalized occupancy; for ACCGTGCT, 0.0773 normalized occupancy; for ATCGTGGG, 0.0895 normalized occupancy.
For AATGGGGG the value was 0.0803 normalized occupancy; for CGGAGGTA, 0.0743 normalized occupancy; for CAACATGC, 0.094 normalized occupancy.
On to CACATGGA, for which the binding signal amounted to 0.162 normalized occupancy.
For CACATGGC the value was 0.199 normalized occupancy; for CTCATGTC, 0.0928 normalized occupancy.
For GATGTGCC the value was 0.0796 normalized occupancy; for AACTCATC, 0.0815 normalized occupancy; for CGCATGTC, 0.105 normalized occupancy.
Consider GATGCATC, for which the binding signal is 0.0787 normalized occupancy.
Then AAGGCATT, with 0.0725 normalized occupancy; and AAACTATT, with 0.0745 normalized occupancy.
For CACAATGG the value was 0.0783 normalized occupancy; for CACGATGG, 0.0884 normalized occupancy; for CAACGAGA, 0.0767 normalized occupancy.
As for ATGGCATA, the binding signal amounted to 0.085 normalized occupancy.
Take CCCACGCG: the binding signal was determined as 0.148 normalized occupancy.
For AACGTGCA, the binding signal amounted to 0.109 normalized occupancy.
Then AGTCGCAA, with 0.0744 normalized occupancy; and AACACGTG, with 0.706 normalized occupancy; and ATCACGCC, with 0.0864 normalized occupancy.
Then GTGCCCTA, with 0.0772 normalized occupancy.
For AGGGAGCA the value was 0.0728 normalized occupancy; for AACACTAC, 0.0726 normalized occupancy.
Take GCGTGTAA: the binding signal came to 0.0923 normalized occupancy.
Then ACCAAGCA, with 0.081 normalized occupancy; and AACGTGCT, with 0.115 normalized occupancy.
Then AGCGTGTA, with 0.0952 normalized occupancy.
Turning to AGGGAGCG, the binding signal was found to be 0.0763 normalized occupancy.
For ACCACGCC the value was 0.102 normalized occupancy; for CTACGCGC, 0.0727 normalized occupancy.
Then ACGTGTGG, with 0.104 normalized occupancy.
For CATACATG the value was 0.0969 normalized occupancy.
Consider AGATGTTA, for which the binding signal is 0.0811 normalized occupancy.
Then ACGCCTGC, with 0.0743 normalized occupancy; and GCATAAGA, with 0.0799 normalized occupancy; and AACAAGCC, with 0.0718 normalized occupancy.
For CCGTCCTC the value was 0.0798 normalized occupancy; for ATAGCGCC, 0.0747 normalized occupancy.
Then AGGTAACC, with 0.0749 normalized occupancy; and ATTGAAAT, with 0.0772 normalized occupancy.
For AGCGTTCA, the binding signal was found to be 0.0757 normalized occupancy.
Then GATGCGTA, with 0.0807 normalized occupancy; and CACCCACA, with 0.0789 normalized occupancy.
Turning to ATCATGTG, the binding signal was determined as 0.137 normalized occupancy.
Then AGTCACAC, with 0.0886 normalized occupancy.
For CCTCGTTC the value was 0.0806 normalized occupancy; for ACATGCTA, 0.106 normalized occupancy.
For AGTATGTG the value was 0.081 normalized occupancy; for ACGCCGCG, 0.0773 normalized occupancy; for ACGTCTTG, 0.0724 normalized occupancy.
As for CATGCGGC, the binding signal was 0.121 normalized occupancy.
For CCGTGGTA the value was 0.0806 normalized occupancy; for ACTATTCG, 0.0759 normalized occupancy.
As for AACCATGA, the binding signal amounted to 0.0836 normalized occupancy.
Then ATTGGAAC, with 0.076 normalized occupancy.
Then CGCGTAAC, with 0.0752 normalized occupancy; and AACGCCTG, with 0.0733 normalized occupancy; and CATGACGG, with 0.0797 normalized occupancy.
For AAGTGTAA the value was 0.0802 normalized occupancy.
Turning to ACCACATA, the binding signal came to 0.0854 normalized occupancy.
Then ACAAACCT, with 0.0779 normalized occupancy; and AGAACAAT, with 0.0787 normalized occupancy; and AAATGCGT, with 0.0858 normalized occupancy.
Consider CATACACG, for which the binding signal was determined as 0.097 normalized occupancy.
Then GGTGATCA, with 0.0835 normalized occupancy; and GGCGTGCA, with 0.0978 normalized occupancy; and CAAATCTA, with 0.0804 normalized occupancy.
Then ACCCATGG, with 0.0853 normalized occupancy.
